Screening results from PubChem BioAssay.
GDH-TPI counter-1 = counter-screen for M. tuberculosis FBA inhibitors: GDH-TPI coupled enzymes | inhibition, % at 4.8 µM | GDH-TPI coupled enzyme counterscreen, NADH absorbance | actives 1.2% (n = 360,000) | AID 588335; in the data active = inhibition above about 30%;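 also: 0% = DMSO wells and 100% = wells lacking the enzyme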
Anthrax LF inh2 = inhibitors of Bacillus anthracis lethal factor protease; P15917; multiplex microsphere protease cleavage assay, LF; inhibition, % at 10 µM; actives 0.12% (n = 360,000); also: plate controls were buffer without enzyme for full effect and enzyme alone for no effect
Autofluor counter = counter-screen for toxin protease inhibitors: compound fluorescence | compound autofluorescence counterscreen, microsphere flow cytometry; hits give high values | fluorescence intensity (test concentration not listed) | actives 3.1% (n = 360,000) | AID 624483; in the data active = fluorescence intensity above about 16000; inconclusive = no clear call, values can overlap the other calls
BoNT A protease = inhibitors of Botulinum neurotoxin A light chain protease; multiplex microsphere protease substrate cleavage, flow cytometry; inhibition, % at 10 µM; actives 0.17% (n = 360,000); AID 588499; also: plate controls were buffer without enzyme for full effect and enzyme alone for no effect
Mtb FBA inh = inhibits M. tuberculosis FBA enzyme. purified M. tuberculosis FBA, fluorescence read-out. actives 2.3% (n = 360,000). AID 588726. inhibition, % at 1 µM. P9WQA3; in the data active = inhibition above about 27%;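 also: 0% = vehicle and 100% = reference inhibitor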
Target sequence (P9WQA3 whole entry, looked up): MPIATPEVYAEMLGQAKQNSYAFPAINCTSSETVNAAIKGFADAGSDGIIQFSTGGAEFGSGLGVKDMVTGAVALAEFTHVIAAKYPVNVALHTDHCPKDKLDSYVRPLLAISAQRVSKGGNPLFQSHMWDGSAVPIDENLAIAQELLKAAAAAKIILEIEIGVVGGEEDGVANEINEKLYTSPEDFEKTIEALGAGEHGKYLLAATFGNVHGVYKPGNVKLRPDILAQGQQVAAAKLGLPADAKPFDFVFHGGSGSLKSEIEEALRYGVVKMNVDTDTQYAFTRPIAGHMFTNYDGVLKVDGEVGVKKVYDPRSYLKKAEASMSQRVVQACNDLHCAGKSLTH
BoNT F protease = BoNT F light chain protease inhibition; Multiplex microsphere protease cleavage assay, flow cytometry; inhibition, % at 10 µM; actives 0.22% (n = 360,000); in the data active = inhibition above about 35%, passing the limit was not always enough; inconclusive = no clear call, values can overlap the other calls; also: plate controls were buffer without enzyme for full effect and enzyme alone for no effect
Mtb FBA inh conf = Mtb FBA inhibition, confirmed. shares compounds with Mtb FBA inh. purified M. tuberculosis FBA, fluorescence read-out. inhibition, % at 1 µM. actives 78% (n = 5,600); in the data active = inhibition above about 27%;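 also: 0% = vehicle wells and 100% = reference inhibitor wells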
GDH-TPI counter-2 = GDH-TPI inhibition counter-screen for FBA inhibitors. actives 81% (n = 5,600). GDH-TPI coupled enzyme counterscreen, fluorescence. shares compounds with Mtb FBA inh. AID 652141. inhibition, % at 1 µM; in the data active = inhibition above about 10%
GDH-TPI dose = counter-screen for M. tuberculosis FBA inhibitors: GDH-TPI dose response; shares compounds with Mtb FBA inh; GDH-TPI coupled enzyme assay, fluorescence, artifact counterscreen; IC50, µM; actives 79% (n = 170); call rule not given here
The depositor's hits bear a star; ? = inconclusive; / = no result given; + = active, no number. Sampled rows, rich in hits. Any-hit rate of the full collection: about 6.7%. Rule as the data show it, unless noted: active = inhibition above about 30%; inconclusive = no clear call, values can overlap the other calls; inactive = below that.

SMILES | GDH-TPI counter-1 | Anthrax LF inh2 | Autofluor counter | BoNT A protease | Mtb FBA inh | BoNT F protease | Mtb FBA inh conf | GDH-TPI counter-2 | others
C=CC[C@@H](CC(=O)N[C@@H](CO)Cc1ccccc1)C(=O)N[C@@H](COC(=O)[C@@H](CC=C)Cc1ccc(F)cc1)Cc1c[nH]c2ccccc12 | 5 | -2 | 3705 | 0 | -3 | -4 | / | /
CC12COC3(C(=O)Nc4ccc([N+](=O)[O-])cc4)CC1CCC32C (stereo unspecified) | 8 | 3 | 2224 | 0 | -2 | 0 | / | /
Cc1ccc(C)c(OCCCCn2cnc3ccccc3c2=O)c1 | 20 | -1 | 10822 | -1 | 2 | -2 | / | /
CCOC(=O)Cc1csc(NC(=O)c2ccc(Br)o2)n1 | 11 | -2 | 4362 | 0 | -12 | 3 | / | /
CCOC(=O)C1CCc2c(ccc3ccccc23)N1CCC#N (stereo unspecified) | -1 | 3 | 3643 | 0 | 56* | 3 | 2 | -4
O=C(Nc1ccc([N+](=O)[O-])cn1)c1ccc(Br)o1 | 27 | 1 | 2644 | 0 | 95* | 0 | 0 | -4
CN(C)C=Nc1ccc2nc3c(cc2c1)[nH]c1ccccc13 | 18 | -10 | 2751 | -4 | 51* | -38 | 172* | 144*
CC(NC(=O)c1ccccc1)C(=O)NC1CCCc2ccccc21 (stereo unspecified) | 0 | -3 | 5292 | -5 | 2 | ? | / | /
C#CCOC(=O)/C(=C/C=C/c1ccccc1)NC(=O)c1ccccc1 | 23 | 0 | 2104 | 0 | -2 | 1 | / | /
COc1ccc(-c2noc(C3CCCN(C(=O)c4cccc(C)c4)C3)n2)cc1 (stereo unspecified) | -4 | -12 | 4215 | -3 | 78* | ? | 115* | 77*
CCOCCCNC(=O)c1cc2c(-c3ccc(Cl)cc3)nn(C)c2s1 | 12 | -8 | 5047 | 0 | 63* | -5 | 71* | 55*
O=C(CNC(=O)c1cccc(Br)c1)N/N=C/c1ccc2c(c1)OCO2 | 11 | -5 | 3151 | -2 | 33* | 3 | 141* | 106*
CCCC1OC23CCCCC2C(C#N)(C(=N)O3)C1(C#N)C#N (stereo unspecified) | 1 | -3 | ? | 1 | 37* | 9 | 15 | -2 | GDH-TPI dose=>10
Cc1ccccc1NC(=O)Cn1c(C)nc2ccc(N)cc2c1=O | 10 | -6 | 3117 | 0 | 61* | -14 | 17 | 0 | GDH-TPI dose=2.8*
CC(=O)Nc1ccc(S(=O)(=O)NC(C)c2ccccc2)cc1 (stereo unspecified) | 2 | -24 | 3093 | 1 | 31* | ? | 123* | 95*
CCCC(=O)N=C1SC2CS(=O)(=O)CC2N1c1ccc(-c2nc3ccc(C)cc3s2)cc1 (stereo unspecified) | 16 | 1 | 2173 | 1 | 53* | -2 | 141* | 103*
O=C(NCc1cccs1)C1CC1 | 0 | -2 | 4280 | 0 | 0 | -1 | / | /
COc1cc(S(=O)(=O)NCc2ccccc2)ccc1Br | -1 | -1 | 2428 | 0 | 0 | 0 | / | /
CC(=O)Nc1ccc(S(=O)(=O)Nc2nc3ccccc3nc2Nc2ccccc2)cc1 | 7 | -2 | 2502 | 1 | 82* | 4 | + | +
OCCN1CCN(c2ncnc3c2c(-c2ccccc2)cn3-c2ccc(F)cc2)CC1 | 2 | -4 | 3197 | 0 | 1 | -1 | / | /
COc1ccc(S(=O)(=O)Nc2nc3ccccc3nc2Nc2cccc(C(=O)O)c2)cc1 | 38* | -1 | 5544 | 1 | 32* | 2 | + | +
CN(CC(=O)NCc1ccccc1)CC(=O)Nc1ccc(Cl)c(C(F)(F)F)c1 | 7 | -2 | 3585 | 0 | 34* | 0 | 92* | 73*
COc1ccc2[nH]c3c(=O)n(Cc4ccncc4)cnc3c2c1 | 0 | -4 | 4338 | -1 | 101* | -10 | 20 | 5 | GDH-TPI dose=1.9*
CCOC(=O)C(=C1Nc2ccccc2N1)n1c(-c2ccco2)nc2ccccc21 | / | -7 | 5280 | 1 | / | 10 | / | /
Cn1c(=O)cc(Nc2ccccc2)[nH]c1=O | -2 | 6 | 3952 | 4 | 0 | ? | / | /
SMILES | GDH-TPI counter-1 | Anthrax LF inh2 | Autofluor counter | BoNT A protease | Mtb FBA inh | BoNT F protease | Mtb FBA inh conf | GDH-TPI counter-2 | others
Cc1c(Cc2ccccc2)c(=O)oc2cc(OC(C)C(=O)NCC3CCC(C(=O)O)CC3)c(Cl)cc12 (stereo unspecified) | 28 | -2 | 4249 | -1 | 34* | -5 | + | 190*
CCCCC(=O)Nc1cccc(-c2nc3ncccc3o2)c1 | 0 | -2 | 10694 | -1 | 43* | -4 | -1 | -5
CC(=O)c1ccc(NS(=O)(=O)c2ccc3c(c2)N(C)CCO3)cc1 | 28 | 1 | 5365 | 2 | -1 | 1 | / | /
CCOC(=O)Nc1ccc2c(c1)N(C(=O)CCN1CCN(CCO)CC1)c1ccccc1S2 | 11 | 0 | 3451 | 0 | 1 | 2 | / | /
COc1ccccc1-n1nnnc1SCC(=O)Nc1ccccc1 | -8 | -9 | 3478 | 0 | -1 | -19 | / | /
O=C(N1CCN(c2cccc(Cl)c2)CC1)C1(S(=O)(=O)c2ccc(Cl)cc2)CC1 | -3 | -1 | 3795 | 0 | 1 | 10 | / | /
CCc1ccc(-n2nc3cc(C)c(N)cc3n2)cc1 | 5 | 6 | 3539 | -1 | 56* | ? | 63* | 69*
CCOc1ccc(-c2nnc(-c3cccs3)o2)cc1 | 8 | -3 | 4323 | -1 | 75* | -15 | 54* | 46*
CCN(CC(=O)NCc1ccc(F)cc1)C(=O)/C=C/c1cc(OC)ccc1OC | 16 | -16 | 3424 | -8 | 45* | -27 | + | 194*
O=C1CC(c2ccco2)CC2=C1C(c1ccccc1)n1nc(C(F)(F)F)nc1N2 (stereo unspecified) | 13 | -3 | 3586 | 0 | 28* | 9 | 64* | 53*
Cc1cc(=O)oc(C)c1C(=O)NCc1ccccc1 | -3 | 0 | 4602 | 0 | -2 | -11 | / | /
Cc1cccn2c(=O)c3cc(C(=O)NCCC4=CCCCC4)n(C)c3nc12 | 6 | 2 | 5357 | 1 | 12 | 4 | / | /
COC(=O)Nc1nnc(-c2ccncc2)s1 | 19 | 1 | 22886* | 2 | 108* | 3 | 59* | 56*
COc1ccccc1N1CCN(CC(=O)c2ccc3ccn(C(C)=O)c3c2)CC1 | 7 | -4 | 6213 | 0 | 7 | 5 | / | /
CCCSC1=N/C(=C\c2ccc3c(c2)OCO3)C(=O)S1 | 2 | 0 | 4615 | -1 | 2 | -3 | / | /
Cc1c(OCC(=O)C(C)(C)C)ccc2c3c(c(=O)oc12)CCCC3 | 9 | 28 | 4197 | 1 | 22 | ? | / | /
Cc1ccc(-c2nc3ccccc3nc2NN)cc1 | 9 | 8 | 3031 | 0 | 31* | 17 | 14 | 9 | GDH-TPI dose=>10
